{"source": "PubChem BioAssay (NCATS)", "test_in_all_cases": "Cytotoxic Profiling of Annotated Libraries Using Quantitative High-Throughput Screening (AID 1296008); note: nearly all actives have a fitted effect of over 60% in size", "conditions_in_all_cases": "Five cell lines viability, CellTiter-Glo ATP luminescence, 48-72 h; max response: active compounds read low", "key": {"CRL-7250": {"system": "CRL-7250", "procedure,_shortened": "(§1)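 Compounds were pin-transferred onto cells and incubated 48 or 72 hr at 37 degree Celsius, 95% humidity. CellTiter-Glo was added, plates sat 10 min at room temperature, then ATP-coupled luminescence was imaged as the viability read-out.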"}, "HEK293": {"system": "HEK293", "procedure,_shortened": "as §1"}, "HaCat": {"system": "HaCat", "procedure,_shortened": "as §1"}}, "note": "Records with an inconclusive call do not appear. Unmarked numbers belong to inactive results. Activity calls are given as the source filed them. Calls come from the whole dose curve; as a rule, active = well fitted inhibition curve with a large enough effect; inconclusive = small, poorly fitted or top-dose-only effect; inactive = flat fitted curve, though single readings scatter. % is set by controls: 0 for no effect and ±100 for the full control effect; potency is the fitted concentration of half-maximal effect.", "data": [{"smiles": "CC(C)S(=O)(=O)NC[C@H](C)c1ccc(-c2ccc(CCNS(C)(=O)=O)cc2)cc1", "values": [{"measurement": "Potency", "setting": "CRL-7250", "value": "4.61 µM (active)"}, {"measurement": "Potency", "setting": "HEK293", "value": "5.8 µM (active)"}, {"measurement": "max response", "setting": "HaCat", "value": 2.78, "unit": "%"}]}, {"smiles": "CC[C@@H](C)Nc1cc(C(=O)NC2CC3CC[C@@H](C2)N3c2ccc(C(=O)C3CC3)cn2)c(C)cc1C(N)=O", "note": "(some centres not stated)", "values": [{"measurement": "Potency", "setting": "CRL-7250", "value": "0.231 µM (active)"}, {"measurement": "Potency", "setting": "HEK293", "value": "0.0517 µM (active)"}, {"measurement": "Potency", "setting": "HaCat", "value": "0.092 µM (active)"}]}, {"smiles": "O=C(NCCCc1ccccc1)c1cccc(-c2cc(O)c3ncccc3c2)c1", "values": [{"measurement": "Potency", "setting": "CRL-7250", "value": "5.17 µM (active)"}, {"measurement": "Potency", "setting": "HEK293", "value": "20.6 µM (active)"}, {"measurement": "Potency", "setting": "HaCat", "value": "25.9 µM (active)"}]}, {"smiles": "CCCCNc1ncc(C(=O)NCc2ccc(-n3ccnc3)cc2)c(NC2CCC(O)CC2)n1", "note": "(configuration not stated)", "values": [{"measurement": "Potency", "setting": "CRL-7250", "value": "13 µM (active)"}, {"measurement": "Potency", "setting": "HEK293", "value": "7.31 µM (active)"}, {"measurement": "Potency", "setting": "HaCat", "value": "23.1 µM (active)"}]}, {"smiles": "COC(=O)CC1OC(C)C2=C(O)c3c(O)cccc3C(=O)C23OC13", "note": "(configuration not stated)", "values": [{"measurement": "Potency", "setting": "CRL-7250", "value": "4.04 µM (active)"}, {"measurement": "Potency", "setting": "HEK293", "value": "2.86 µM (active)"}]}, {"smiles": "CN(C)CCOC(C)(c1ccccc1)c1ccc(Cl)cc1", "note": "(configuration not stated)", "values": [{"measurement": "Potency", "setting": "CRL-7250", "value": "25.9 µM (active)"}, {"measurement": "Potency", "setting": "HEK293", "value": "20.6 µM (active)"}]}, {"smiles": "CC(C)=CCCC1(C)/C=C/C(OC(=O)C=C(C)C)C(C)(O)/C=C/C(=O)/C(CO)=C\\C1", "note": "(configuration not stated)", "values": [{"measurement": "max response", "setting": "CRL-7250", "value": -29.1, "unit": "%"}, {"measurement": "Potency", "setting": "HEK293", "value": "2.52 µM (active)"}]}, {"smiles": "Fc1ccc(-c2nc(C3CCNCC3)sc2-c2ccnc(NC3CC3)n2)cc1", "values": [{"measurement": "outcome", "setting": "CRL-7250", "value": "inactive"}, {"measurement": "Potency", "setting": "HEK293", "value": "1.64 µM (active)"}, {"measurement": "Potency", "setting": "HaCat", "value": "5.17 µM (active)"}]}, {"smiles": "COc1cc2nc(C3CC3)nc(N3CCN(c4ccccc4OC)CC3)c2cc1OC", "values": [{"measurement": "max response", "setting": "CRL-7250", "value": -2.72, "unit": "%"}, {"measurement": "Potency", "setting": "HEK293", "value": "18.4 µM (active)"}, {"measurement": "max response", "setting": "HaCat", "value": -4.62, "unit": "%"}]}, {"smiles": "CC(O)C(C)n1ncn(-c2ccc(N3CCN(c4ccc(OCC5COC(Cn6cncn6)(c6ccc(Cl)cc6Cl)O5)cc4)CC3)cc2)c1=O", "note": "(configuration not stated)", "values": [{"measurement": "outcome", "setting": "CRL-7250", "value": "inactive"}, {"measurement": "Potency", "setting": "HEK293", "value": "16.4 µM (active)"}, {"measurement": "max response", "setting": "HaCat", "value": -3.2, "unit": "%"}]}]}
